Assay results: PMC4336329 (PLoS ONE, 2015)
In all, about 310,000 compounds went through this assay and about 14,000 (4.5%) showed an effect of 50% or more. The effect is printed as a negative number. This excerpt belongs to a sample that is enriched for strong results.

Each compound was assayed against human ether-à-go-go-related gene (hERG) potassium channel (human, UniProt Q12809) (assay: primary screen, population patch clamp on CHO cells stably expressing hERG; higher = less effect of the substance).
human ether-à-go-go-related gene (hERG) potassium channel, sequence (Q12809 whole entry, looked up): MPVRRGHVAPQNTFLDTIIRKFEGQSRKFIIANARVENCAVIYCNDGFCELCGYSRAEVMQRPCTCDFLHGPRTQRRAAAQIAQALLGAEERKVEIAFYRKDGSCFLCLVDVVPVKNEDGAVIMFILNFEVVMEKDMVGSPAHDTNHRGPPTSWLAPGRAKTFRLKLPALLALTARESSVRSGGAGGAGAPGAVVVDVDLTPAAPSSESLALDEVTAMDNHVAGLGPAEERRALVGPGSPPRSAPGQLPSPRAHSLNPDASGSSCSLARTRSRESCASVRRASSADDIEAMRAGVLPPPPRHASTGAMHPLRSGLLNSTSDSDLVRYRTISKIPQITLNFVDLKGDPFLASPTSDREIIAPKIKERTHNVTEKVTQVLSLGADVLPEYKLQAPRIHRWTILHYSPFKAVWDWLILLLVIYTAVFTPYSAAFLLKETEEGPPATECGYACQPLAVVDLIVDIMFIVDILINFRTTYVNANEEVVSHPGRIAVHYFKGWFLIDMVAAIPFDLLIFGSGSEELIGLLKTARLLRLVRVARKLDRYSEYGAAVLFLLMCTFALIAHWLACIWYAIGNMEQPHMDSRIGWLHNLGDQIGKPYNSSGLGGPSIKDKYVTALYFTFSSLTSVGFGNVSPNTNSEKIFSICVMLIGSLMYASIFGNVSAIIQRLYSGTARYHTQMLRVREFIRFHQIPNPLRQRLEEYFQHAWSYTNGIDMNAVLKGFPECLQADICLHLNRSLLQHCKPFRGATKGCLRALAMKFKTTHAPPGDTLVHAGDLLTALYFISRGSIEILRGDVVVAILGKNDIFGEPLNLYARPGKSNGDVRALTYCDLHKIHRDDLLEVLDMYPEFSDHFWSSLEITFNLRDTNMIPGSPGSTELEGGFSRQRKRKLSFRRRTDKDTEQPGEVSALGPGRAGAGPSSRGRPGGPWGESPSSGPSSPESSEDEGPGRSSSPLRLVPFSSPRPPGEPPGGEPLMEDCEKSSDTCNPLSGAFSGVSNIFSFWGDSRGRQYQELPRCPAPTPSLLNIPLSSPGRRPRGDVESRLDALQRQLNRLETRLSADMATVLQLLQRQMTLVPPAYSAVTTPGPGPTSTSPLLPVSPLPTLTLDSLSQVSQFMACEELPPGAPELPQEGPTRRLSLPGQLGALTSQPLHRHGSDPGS
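Note: peak tail current of the secondary pulse compared with the same well before compound.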

Compound | hERG current change (%, negative = inhibition) at 10uM
Cc1ccc(CSc2ncnc3c2cnn3-c2ccc(C)cc2)cc1 | 30.7%
O=C(O)/C(=C\c1c(C(=O)O)[nH]c2cc(Cl)cc(Cl)c12)c1ccccc1 | 13.3%
Cc1cc(NC(=O)CSCC(=O)N2CCN(c3cccc(C(F)(F)F)c3)CC2)no1 | -11.3%
CCOc1cccc(/C=N/Nc2ccc(S(=O)(=O)N(CC)CC)cn2)c1O | 6.79%
Cc1nn(CC(=O)NCCCN2CCN(C)CC2)c(=O)c2cc(-c3ccccc3)nn12 | 0.586%
Cc1cccc(OCCCC(=O)NCc2ccco2)c1 | 2.27%
CCCc1cc(-n2ccnc2)n2c(nc3ccccc32)c1C#N | -29.7%
CN(C)CCOC(=O)c1ccc2c(c1)S(=O)(=O)c1ccccc1C2=O.Cl | -6.3%
C[C@@]12C(=O)N(c3ccc(C(F)(F)F)cc3)C(=O)N1[C@@H]1c3ccccc3OC[C@@H]1[C@H]2c1ccccc1 | 20%
COCCNc1c2c(nc3ccccc13)CCC2.Cl | -58.5%
CCn1c(SCC(=O)NCCc2ccc(Cl)cc2)nnc1-c1cccs1 | -75.8%
Cc1ccccc1Nc1nc(N)nc(COC(=O)CCNS(=O)(=O)c2ccccc2)n1 | -9.32%
COc1ccc(C(CC(=O)NCc2ccco2)c2ccc(F)cc2)cc1 (centres unmarked) | -22.4%
CCc1cc2c(N3CCN(c4nnc(CC)s4)CC3)ncnc2s1.Cl | -67.6%
CC(C)C[C@@H](COc1ccccc1)N1CCN(Cc2ccccc2)CCC1=O | -35.4%
CCCNc1nc(Nc2ccc(C)cc2)nc(N2CCCC2)n1 | -30.6%
COc1cc(NC(=O)c2ccc(C)cc2C)ccc1NC(=O)c1cc2ccccc2o1 | 6.61%
CCCOC(=O)c1ccc(NC(=O)/C=C/c2cccs2)cc1 | 0.453%
CC(C)(C)[C@]1(O)CCN2C[C@H]3c4ccccc4CCc4cccc(c43)[C@@H]2C1.Cl | -78.3%
Clc1ccc(N2CCN(/N=C/c3cccnc3)CC2)cc1 | -1.21%

Compound | hERG current change (%, negative = inhibition) at 10uM
CC(C)N(C)C(=O)c1ccc(OC2CCN(CCc3ccccc3)CC2)cc1 | -40.8%
O=C(NCCN1CCCC1=O)C1CCC(=O)N(CCc2ccc(Cl)cc2)C1 (centres unmarked) | -4.65%
COc1ccc(N2CCN(C(=O)CC(NC(N)=O)c3cccc(Oc4ccccc4)c3)CC2)cc1 (centres unmarked) | -7.97%
COc1ccccc1-c1coc2c(CN3CCC(C)CC3)c(O)ccc2c1=O | 7.18%
COC(=O)c1ccc(COc2ccc(F)cc2)o1 | -27.4%
COS(=O)(=O)[O-].C[N+]1(C)CCC(=C(c2ccccc2)c2ccccc2)CC1 | -71%
Cc1ccc(C(=O)CCC(=O)N2CCN(c3ccc(F)cc3)CC2)cc1 | -10.1%
CN(C)CCNc1nc(-c2ccccc2)nnc1C(F)(F)F | -3.83%
Cc1ccc(S(=O)(=O)NCCOc2cc(C)ccc2C)cc1 | -6.41%
Nc1ccn([C@H]2CS[C@@H](CO)O2)c(=O)n1 | 18%
O=C(c1ccc(Cl)c([N+](=O)[O-])c1)N1CCN(Cc2ccc3c(c2)OCO3)CC1 | -26.7%
O=C(c1cc(-c2ccc(Cl)cc2)n(-c2ccc(Cl)c(Cl)c2)n1)N1CCOCC1 | -57%
O=C(CSc1nc2c(cnn2-c2ccc(F)cc2)c(=O)[nH]1)N1CCCc2ccccc21 | 10.1%
CSc1nnc2c3cc(F)ccc3n(Cc3ccccc3)c2n1 | 13.6%
Fc1ccccc1C1c2cccn2CCN1C(=S)Nc1cccc(Br)c1 (centres unmarked) | 12.9%
COc1ccc(N/C=C/C(=O)c2ccc(Cl)cc2)cc1 | -13.7%
CCN(CC(=O)NC1CCS(=O)(=O)C1)S(=O)(=O)c1cc(C)ccc1C (centres unmarked) | 10.2%
O=C(Cc1c(F)cccc1Cl)Nc1ccccc1C(=O)N1CCOCC1 | 3.32%
CCC(C)Sc1ccc([C@H]2N[C@@](C)(C(=O)OC)[C@H]3C(=O)N(CC)C(=O)[C@@H]23)cc1.O=C(O)C(F)(F)F (some centres unmarked) | 7.25%
O=C(CCCN1C(=O)/C(=C/c2ccccc2)SC1=S)NCCCn1ccnc1 | -59.9%

Compound | hERG current change (%, negative = inhibition) at 10uM
COc1ccc(C(C(=O)Nc2ccc(F)cc2)N(C(=O)Cn2nnc3ccccc32)C2CC2)cc1 (centres unmarked) | -45.6%
O=C(CCc1ccccc1)NCc1ccccc1 | -8.04%
COc1ccc(NC(=O)CNc2cc(S(=O)(=O)N3CCOCC3)ccc2NCC2CCCO2)cc1 (centres unmarked) | -18.3%
Cc1cc(C(=O)N2CCN(c3ccc([N+](=O)[O-])cc3)CC2)no1 | -70.6%
CC1(C)CC(=O)c2c(Cc3ccccc3)noc2C1 | 12.1%
COc1ccc(S(=O)(=O)N2Cc3ccccc3CC2C(=O)N2CCOCC2)cc1 (centres unmarked) | -59.2%
COc1cc2c(c(OC)c1OC)-c1c(cc3c(c1OC)OCO3)C1OC2[C@@H](C)[C@H]1C (some centres unmarked) | -4.76%
CCN1CCC(O)(c2ccccc2)C(C(=O)c2ccccc2)C1 (centres unmarked) | -7.58%
Cn1ccnc1/C(=N\NC(=O)c1ccccc1)c1cccc([N+](=O)[O-])c1 | -68.6%
COC(=O)C1=C(C)N(CCC2=CCCCC2)C(=O)C1 | 1.46%
CCN(CC)S(=O)(=O)c1ccc(C(=O)NCCc2ccccn2)cc1 | 10.8%
COc1cccc(-c2cc(=O)c3cc(NC(=O)c4ccc(N(C)C)cc4)ccc3[nH]2)c1 | 16.2%
Fc1ccc(C[n+]2c(-c3ccccc3)cc(-c3ccccc3)cc2-c2ccccc2)cc1.[O-][Cl+3]([O-])([O-])[O-] | -71.5%
CC(=O)N1CCC2(CC1)CC(=O)c1cc(OCC(=O)N3CCOCC3)ccc1O2 | -10.6%
CCCCn1c(N)c(N(C)C(=O)c2ccc(-n3cccn3)cc2)c(=O)[nH]c1=O | 0.138%
COc1ccc(N2CCN(C(CNC(=O)C(C)(C)C)c3cccnc3)CC2)cc1 (centres unmarked) | -36.7%
S=C(Cc1ccc(Cl)cc1)N1CCOCC1 | 11.1%
Fc1ccccc1CNc1ncnc2sccc12 | 11.9%
Cn1c(C(=O)NCCCN2CCN(c3cccc(Cl)c3)CC2)cc2c(=O)n(C)c3ccccc3c21 | 9.13%
